Assay outcomes as filed in PubChem BioAssay.
Rows were chosen to be rich in hits. Some 1.2% of all compounds tested hit in one or more screens of this group.
GLD-1 TGE inh: GLD-1-TGE RNA interaction inhibition (C. elegans). Q17339. purified GLD-1 + fluorescein TGE RNA, fluorescence polarization. inhibition, % at 5.96 µM. hit rate 0.44% among 320,000;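 active means percent inhibition above a per-plate cutoff, the plate mean of test compounds plus 3 SD, cut at about 30% in these data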;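 further: 0% = DMSO wells with GLD-1 and probe and 100% = wells lacking GLD-1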
MEX-5 binding: C. elegans MEX-5 TCR-2 RNA binding activity; Q9XUB2; MEX-5/FITC-TCR2 RNA binding, fluorescence polarization; stronger effect = lower value; activity score (negative = inhibition of binding), % at 10 µM; hit rate 0.38% among 300,000; AID 1832;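 active means inhibition past about -25% in most replicates, and total fluorescence under double the plate's negative control median, limit read from the data; inconclusive means replicates evenly split on the limit, or fluorescence at least double controls; inactive means too little inhibition in most replicates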;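 further: 0% = DMSO and -100% = 5 µM competing unlabeled TCR2 RNA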
Keap1-Nrf2 PPI: inhibitors of human Keap1-Nrf2 protein-protein interaction; Q14145; Keap1 Kelch-Nrf2 peptide fluorescence polarization, 1536-well; inhibition, % at 9.4 µM; hit rate 0.15% among 340,000; AID 504523; in the data active means inhibition above about 12%; inconclusive means no clear call, values can overlap the other calls; inactive means below about 7.3%;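 further: human Keap1 Kelch domain with fluorescein labeled Nrf2 9mer peptide probe; 0% = neutral control wells and 100% = peptide positive control; higher means more block of Keap1 binding to Nrf2 peptide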
eLon inh: inhibitors of E. coli Lon protease. P0A9M0. purified E. coli Lon protease, fluorescence polarization. inhibition, % at 7.94 µM. hit rate 0.42% among 360,000. AID 602123; in the data active means inhibition above about 13%, passing the limit was not always enough;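 further: 0% = enzyme with probe and DMSO and 100% = no enzyme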
Target sequence (P0A9M0 whole entry, looked up): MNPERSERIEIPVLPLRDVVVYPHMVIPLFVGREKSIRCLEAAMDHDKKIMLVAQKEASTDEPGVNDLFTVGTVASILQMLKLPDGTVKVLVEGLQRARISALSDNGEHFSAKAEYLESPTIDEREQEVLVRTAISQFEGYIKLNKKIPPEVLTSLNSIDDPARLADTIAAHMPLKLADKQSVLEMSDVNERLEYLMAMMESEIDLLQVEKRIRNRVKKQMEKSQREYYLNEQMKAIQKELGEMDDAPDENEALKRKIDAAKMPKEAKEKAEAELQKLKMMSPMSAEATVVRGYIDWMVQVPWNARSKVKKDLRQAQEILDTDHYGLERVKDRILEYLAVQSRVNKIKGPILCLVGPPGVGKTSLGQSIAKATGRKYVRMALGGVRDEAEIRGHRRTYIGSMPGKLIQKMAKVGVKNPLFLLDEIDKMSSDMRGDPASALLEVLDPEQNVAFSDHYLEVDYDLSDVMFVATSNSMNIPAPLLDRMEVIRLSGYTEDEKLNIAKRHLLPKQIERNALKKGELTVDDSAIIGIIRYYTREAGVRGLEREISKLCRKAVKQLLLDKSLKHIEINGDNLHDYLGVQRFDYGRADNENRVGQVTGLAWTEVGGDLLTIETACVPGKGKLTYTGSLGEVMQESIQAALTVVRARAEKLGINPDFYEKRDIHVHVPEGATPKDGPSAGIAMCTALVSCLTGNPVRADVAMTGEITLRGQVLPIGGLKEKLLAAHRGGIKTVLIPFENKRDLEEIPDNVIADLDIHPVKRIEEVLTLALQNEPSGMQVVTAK
BCLXL inh: Bcl-xL (human) inhibition; inhibition, % at 10.9 µM; hit rate 0.7% among 320,000; Q07817; GST-Bcl-xL / FITC-Bim BH3 peptide fluorescence polarization;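 active means inhibition above the mean of all tested compounds plus 3 SD, cutoff set per campaign, cut at about 30% in these data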;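 further: 0% = DMSO wells and 100% = unlabeled Bim-BH3 peptide competitor; inhibitors lower millipolarization by displacing the labeled peptide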
LANA DNA inh: blocks KSHV LANA C-terminal domain binding to DNA; MBP-C-LANA/FAM-LBS DNA binding, fluorescence polarization; inhibition, % at 9 µM; hit rate 0.078% among 340,000; AID 504423;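 active means highest replicate inhibition at or above 60% at 9 µM, even if other replicates fall short; inactive means all replicates below 60% inhibition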;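 further: 0% = neutral control wells and 100% = 4 µM acridine orange control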
GLD1 RNA confirm: confirmation of C. elegans GLD-1 TGE RNA binding inhibitors; shares compounds with GLD-1 TGE inh; GLD-1/FL-TGE RNA fluorescence polarization, biochemical; inhibition, % at 5.96 µM; hit rate 10% among 550; AID 2459;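 active means average inhibition across triplicates above the hit cutoff set in the primary screen, cut at about 32% in these data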;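 further: 0% = GLD-1 with RNA probe and DMSO and 100% = wells lacking GLD-1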
Keap1 TSA: binds and thermally shifts human Keap1 Kelch domain | shares compounds with Keap1-Nrf2 PPI | hit rate 8% among 400 | max delta Tm, degrees C | Keap1 Kelch thermal shift, delta Tm; stronger effect = higher value | AID 651823; in the data active means max delta Tm above about 0.48 degrees C
Dye-only ctr: shifts Sypro Orange melt without protein, a false positive. shares compounds with Keap1-Nrf2 PPI. Sypro Orange dye-only thermal melt, no protein, delta Tm; top dose 26 µM. delta Tm, degrees C (concentration not given with the values). 140 tested, under 10 active. AID 651858;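 active means at highest dose tested, delta Tm positive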
E coli Lon conf: E. coli Lon inhibition confirmation; shares compounds with eLon inh; purified E. coli Lon, fluorescence polarization; inhibition, % at 7.94 µM; hit rate 31% among 1,400; in the data active means inhibition above about 16%;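 further: 0% = enzyme with probe and DMSO and 100% = no enzyme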
Active calls of the source: *; ? = inconclusive; nt = no result given; + = active, no number.

SMILES	GLD-1 TGE inh	MEX-5 binding	Keap1-Nrf2 PPI	eLon inh	BCLXL inh	LANA DNA inh	others
CN1/C(=C\C=Nc2ccccc2)C(C)(C)c2ccccc21	4	-1	2	-10	14	2
COc1ccc(NC(=O)C2C3CCC(O3)C2C(=O)O)c(OC)c1 (stereo not given)	5	-1	-3	0	4	3
Cc1cccc(N2CCN(Cc3ccc4c(c3)OCO4)CC2)c1C	3	1	-2	-2	1	-1
CC(N)C(=O)NC1C2C(=C(O)CC(O)C2O)C(=O)OC1(C)C(Cl)Cl (stereo not given)	nt	nt	-4	-2	nt	-1
CN1C(=O)C2C[C@@]3(Br)c4ccccc4N(OOSc4ccccc4)[C@H]3N2C(=O)[C@@H]1Cc1ccccc1 (stereo not given in full)	32*	1	0	-3	1	0	GLD1 RNA confirm=3
C#C[C@]1(O)CC[C@H]2[C@@H]3CCC4=Cc5nc6nc7ccccc7n6cc5C[C@]4(C)[C@H]3CC[C@@]21C	16	nt	-7	-39	51*	4
NC(Cc1ccccc1)c1nc(-c2ccccc2)no1 (stereo not given)	-12	-2	0	4	0	-2
O=C1/C(=C/c2cc3c(cc2Cl)OCO3)N2CCC1CC2	54*	-1	nt	nt	4	nt
CN1CCC(N(C)c2ccc(C(N)=O)cc2[N+](=O)[O-])CC1	-2	1	-5	-9	8	-2
CCC(CO)NC(=O)C1C=C2c3cccc4[nH]cc(c34)CC2N(C)C1 (stereo not given)	35*	-15	-4	59	47*	3	GLD1 RNA confirm=9
CN1C[C@H](CNC(=O)OCc2ccccc2)C[C@@H]2c3cccc4c3c(cn4C)C[C@H]21	53*	-7	-1	76*	52*	5	GLD1 RNA confirm=6;E coli Lon conf=36*
C[N+]1=C(/C=C/Nc2ccccc2)C(C)(C)c2ccccc21	3	5	7	-1	4	4
CC[C@@H](CO)NC(=O)[C@@H]1C=C2c3cccc4c3c(cn4C)C[C@H]2N(C)C1	112*	-31*	8	38	143*	6	GLD1 RNA confirm=18
NC1CC2CCCCC2CC1(O)c1ccccc1 (stereo not given)	nt	nt	nt	-3	nt	nt
Cn1cc(/C=C2\C(=O)NC(=O)N(c3ccccc3)C2=O)c2ccccc21	-10	-82*	49*	-85	151*	88*	Keap1 TSA=-0.13
Nc1ccc2c3c(cccc13)-c1ccccc1-2	nt	nt	22*	189*	nt	27	Keap1 TSA=0.37;Dye-only ctr=-23;E coli Lon conf=+
CC(=NCCC1=CCCCC1)c1c(O)[nH]c(=O)[nH]c1=O	37*	3	4	-7	4	1	GLD1 RNA confirm=-3
CC1CN1c1cc2c(c3c1ccn3C)C1CCC2C1 (stereo not given)	nt	nt	nt	-6	nt	nt
CN(C)C1C(=O)C(C(N)=O)=C(O)C2(O)C(=O)C3=C(O)c4c(O)cccc4C(C)(O)C3C(O)C12 (stereo not given)	44*	-20	-1	3	51*	58	GLD1 RNA confirm=0
CCN(CC)C(=O)Cn1cc(/C=C2\C(=O)NC(=O)N(c3ccccc3F)C2=O)c2ccccc21	-20	-64*	-6	-54	-12	0
CCN1C(=O)NC(=O)/C(=C\c2cn(CC(=O)N3CCCCC3C)c3ccccc23)C1=O (stereo not given)	-6	?	?	-37	105*	14
C[n+]1c2ccccc2nc2ccc(NCCO)cc21	34*	-21	-3	45	73*	-4	GLD1 RNA confirm=14
Nc1nnc(CCN2CCCCC2)s1	9	-2	-1	-1	5	1
O=P(Oc1ccccc1)(Oc1ccccc1)N1CCN(c2ccc(F)cc2)CC1	1	0	-2	18	5	-1
CCCCc1ccc(C(=O)O)nc1	-1	nt	66*	3	-6	67*	Keap1 TSA=-0.03
SMILES	GLD-1 TGE inh	MEX-5 binding	Keap1-Nrf2 PPI	eLon inh	BCLXL inh	LANA DNA inh	others
CN1/C(=C\C=C2C(=O)NC(=O)NC2=O)C(C)(C)c2ccccc21	-230	-86*	32*	-437	-144	28	Keap1 TSA=-0.19;Dye-only ctr=-21
COC(=O)C1=C(c2c(C)noc2C)C[C@@H]2CC[C@H]1N2C(=O)NCCOc1ccccc1	1	nt	-3	1	6	0
CN1CC[C@@]2(C)c3cc(O)ccc3N(C)[C@@H]12	nt	nt	-5	0	nt	1
CN1CC=C2C(C#N)=C(N)C(C#N)(C#N)C(c3ccncc3)C2C1 (stereo not given)	88*	-47*	15*	57*	136*	43	Keap1 TSA=-0.15;Dye-only ctr=-26;E coli Lon conf=81*
c1cncc(C2Nc3cccc4cccc(c34)N2)c1	7	-3	-4	11	19	4
CC1(O)CCN2C(=O)CCc3cccc1c32 (stereo not given)	58*	nt	44*	16	49*	26	GLD1 RNA confirm=2;Keap1 TSA=-0.09
COP(=S)(OC)SCn1nnc2ccccc2c1=O	nt	nt	-3	-4	nt	-2
CC(=O)c1cc(C#N)c(N2CCN(C)CC2)nc1C	-4	1	1	1	7	-1
O=C1C(=O)c2ccccc2-c2ccccc21	1	-3	-9	-3	11	4
CN1CC[C@@]2(C)c3cc(O)ccc3N(C)C2O1 (stereo not given in full)	39*	-4	0	20	26	1	GLD1 RNA confirm=2
Cc1cc(C=C2C(=O)NC(=O)NC2=O)c(C)n1-c1cccnc1	-1	-71*	12*	-9	-3	13	Keap1 TSA=-0.1
CCN(CC)C(=O)N[C@H]1C[C@@H]2c3cccc4[nH]cc(c34)C[C@H]2N(C)C1	19	1	-7	33	23	2
S=P(NC1CCCCC1)(N1CC1)N1CC1	35*	1	-1	2	50*	2	GLD1 RNA confirm=1
CC(=O)N1CCN(Cc2ccc(Cl)nc2)CC1	-1	-1	-2	-5	0	-2
CN1CCN(c2ccc([N+](=O)[O-])c3no[n+]([O-])c23)CC1	141*	-60*	55*	131*	197*	82*	Keap1 TSA=-0.12;Dye-only ctr=-27;E coli Lon conf=102*
COc1ccc(-n2nnnc2C(CCSC)N2CCC3(CC2)C(=O)NCN3c2ccccc2)cc1 (stereo not given)	nt	nt	nt	-2	nt	nt
